Data reported in PubChem BioAssay (NCATS).
Results filed as inconclusive are left out. Active and inactive are the calls of the source. Calls follow the shape of the dose curve; as a rule, active = well fitted inhibition curve with a large enough effect; inconclusive = small, poorly fitted or top-dose-only effect; inactive = flat fitted curve, though single readings scatter.

What was measured:
Assay in all cases: qHTS profiling for inhibitors of Plasmodium falciparum proliferation (AID 504749); also: nearly all actives have a fitted effect of over 60% in size
[1] = system: CP250; conditions: P. falciparum in erythrocytes, SYBR Green DNA, 72 h; series mostly up to 12.8 µM
Summary of the method: (§1)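 SYBR Green fluorescence (ex 485 nm, em 535 nm) reports parasite DNA after 72 h compound exposure of infected red cells at 0.3% parasitemia, 2.5% hematocrit; signal normalized to 0.29 uM artemisinin and vehicle wells.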

[2] = system: CP252; conditions: P. falciparum in erythrocytes, SYBR Green DNA, 72 h; series mostly up to 12.8 µM
Summary of the method: as §1

[3] = system: CP256; conditions: P. falciparum in erythrocytes, SYBR Green DNA, 72 h; series mostly up to 12.8 µM
Summary of the method: as §1

[4] = system: CP262; conditions: P. falciparum in erythrocytes, SYBR Green DNA, 72 h; series mostly up to 12.8 µM
Summary of the method: as §1

[5] = system: CP265; conditions: P. falciparum in erythrocytes, SYBR Green DNA, 72 h; series mostly up to 12.8 µM
Summary of the method: as §1

[6] = system: CP266; conditions: P. falciparum in erythrocytes, SYBR Green DNA, 72 h; series mostly up to 28.7 µM
Summary of the method: as §1

[7] = system: CP268; conditions: P. falciparum in erythrocytes, SYBR Green DNA, 72 h; series mostly up to 12.8 µM
Summary of the method: as §1

[8] = system: CP269; conditions: P. falciparum in erythrocytes, SYBR Green DNA, 72 h; series mostly up to 12.8 µM
Summary of the method: as §1

[9] = system: CP286; conditions: P. falciparum in erythrocytes, SYBR Green DNA, 72 h; series mostly up to 12.8 µM
Summary of the method: as §1

[10] = system: CP291; conditions: P. falciparum in erythrocytes, SYBR Green DNA, 72 h; series mostly up to 12.8 µM
Summary of the method: as §1

[11] = system: CP305; conditions: P. falciparum in erythrocytes, SYBR Green DNA, 72 h; series mostly up to 12.8 µM
Summary of the method: as §1

[12] = system: CP315; conditions: P. falciparum in erythrocytes, SYBR Green DNA, 72 h; series mostly up to 12.8 µM
Summary of the method: as §1

[13] = system: CP325; conditions: P. falciparum in erythrocytes, SYBR Green DNA, 72 h; series mostly up to 12.8 µM
Summary of the method: as §1

[14] = system: CP329; conditions: P. falciparum in erythrocytes, SYBR Green DNA, 72 h; series mostly up to 12.8 µM
Summary of the method: as §1

[15] = system: CP335; conditions: P. falciparum in erythrocytes, SYBR Green DNA, 72 h; series mostly up to 12.8 µM
Summary of the method: as §1

[16] = system: DFO2036; conditions: P. falciparum in erythrocytes, SYBR Green DNA, 72 h; series mostly up to 12.8 µM
Summary of the method: as §1

[17] = system: DIV14; conditions: P. falciparum in erythrocytes, SYBR Green DNA, 72 h; series mostly up to 12.8 µM
Summary of the method: as §1

[18] = system: DIV17; conditions: P. falciparum in erythrocytes, SYBR Green DNA, 72 h; series mostly up to 12.8 µM
Summary of the method: as §1

[19] = system: DIV30; conditions: P. falciparum in erythrocytes, SYBR Green DNA, 72 h; series mostly up to 12.8 µM
Summary of the method: as §1

[20] = system: Dd2; conditions: P. falciparum in erythrocytes, SYBR Green DNA, 72 h; series mostly up to 12.8 µM
Summary of the method: as §1

[21] = system: ECU; conditions: P. falciparum in erythrocytes, SYBR Green DNA, 72 h; series mostly up to 12.8 µM
Summary of the method: as §1

[22] = system: FAB9; conditions: P. falciparum in erythrocytes, SYBR Green DNA, 72 h; series mostly up to 12.8 µM
Summary of the method: as §1

[23] = system: GB4; conditions: P. falciparum in erythrocytes, SYBR Green DNA, 72 h; series mostly up to 12.8 µM
Summary of the method: as §1

[24] = system: HB3; conditions: P. falciparum in erythrocytes, SYBR Green DNA, 72 h; series mostly up to 12.8 µM
Summary of the method: as §1

[25] = system: ICS; conditions: P. falciparum in erythrocytes, SYBR Green DNA, 72 h; series mostly up to 12.8 µM
Summary of the method: as §1

[26] = system: JCK; conditions: P. falciparum in erythrocytes, SYBR Green DNA, 72 h; series mostly up to 12.8 µM
Summary of the method: as §1

[27] = system: N140; conditions: P. falciparum in erythrocytes, SYBR Green DNA, 72 h; series mostly up to 12.8 µM
Summary of the method: as §1

[28] = system: P93_24; conditions: P. falciparum in erythrocytes, SYBR Green DNA, 72 h; series mostly up to 12.8 µM
Summary of the method: as §1

[29] = system: P94_40; conditions: P. falciparum in erythrocytes, SYBR Green DNA, 72 h; series mostly up to 12.8 µM
Summary of the method: as §1

[30] = system: PAD; conditions: P. falciparum in erythrocytes, SYBR Green DNA, 72 h; series mostly up to 12.8 µM
Summary of the method: as §1

[31] = system: PC15; conditions: P. falciparum in erythrocytes, SYBR Green DNA, 72 h; series mostly up to 12.8 µM
Summary of the method: as §1

[32] = system: PC26; conditions: P. falciparum in erythrocytes, SYBR Green DNA, 72 h; series mostly up to 12.8 µM
Summary of the method: as §1

[33] = system: PC49; conditions: P. falciparum in erythrocytes, SYBR Green DNA, 72 h; series mostly up to 12.8 µM
Summary of the method: as §1

[34] = system: SC27B; conditions: P. falciparum in erythrocytes, SYBR Green DNA, 72 h; series mostly up to 12.8 µM
Summary of the method: as §1

[35] = system: TAB109; conditions: P. falciparum in erythrocytes, SYBR Green DNA, 72 h; series mostly up to 12.8 µM
Summary of the method: as §1

[36] = system: TAB113; conditions: P. falciparum in erythrocytes, SYBR Green DNA, 72 h; series mostly up to 12.8 µM
Summary of the method: as §1

[37] = system: TAB165; conditions: P. falciparum in erythrocytes, SYBR Green DNA, 72 h; series mostly up to 12.8 µM
Summary of the method: as §1

[38] = system: W2; conditions: P. falciparum in erythrocytes, SYBR Green DNA, 72 h; series mostly up to 12.8 µM
Summary of the method: as §1

Measured: Potency

CC1(C)S[C@@H]2[C@H](NC(=O)[C@H](C(=O)O)c3ccsc3)C(=O)N2[C@H]1C(=O)O
inactive: all assays above
